Source: PubChem (several laboratories)
Rows were chosen to be rich in hits. Some 2.2% of all compounds tested hit in one or more screens of this group.
Ba/F3 V617F tox = lowers viability of Ba/F3 cells expressing EpoR and JAK2V617F; inhibition, % at 5.6 µM; AID 1446; 1.1% of 220,000 active; ATP luminescence;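 active = inhibition above the campaign mean plus 3 SD over all tested compounds, cut at about 24% in these data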;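 note: cytokine-independent growth of Ba/F3 cells driven by EpoR plus mutant JAK2; 0% = DMSO-treated cells and 100% = JAK inhibitor I control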
KLF5 inh = suppresses KLF5 promoter-driven expression. DLD-1 KLF5 promoter-luciferase reporter, luminescence. inhibition, % at 5 µM. 0.23% of 290,000 active;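 active = inhibition above a per-plate limit of that plate's mean compound inhibition plus 3 SD, cut at about 60% in these data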;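 note: 0% = DMSO wells and 100% = LY294002 at 200 µM; higher means less KLF5 promoter-driven luciferase light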
aSyn 5UTR inh = MLPCN primary screen, SNCA 5' untranslated region. inhibition, % (tested at 7.5 µM). 0.82% of 300,000 active. alpha-synuclein 5'UTR reporter, inhibitor activity; in the data active = inhibition above about 60%;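 note: H4 neuroglioblastoma cells stably carrying SNCA 5'UTR luciferase fusion; 0% = DMSO wells and 100% = positive control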
BaF3 tox = parental Ba/F3 viability inhibition as JAK2V617F counter-screen | CellTiter-Glo ATP luminescence | inhibition, % at 5.6 µM | 1.1% of 220,000 active | AID 1486;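 active = inhibition above a per-campaign cutoff, the mean inhibition of all tested compounds plus 3 SD, cut at about 27% in these data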;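 note: 0% = DMSO wells and 100% = JAK Inhibitor I control wells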
IEC-6 tox-1 = kills IEC-6 intestinal cells in KLF5 counter-screen; IEC-6 cytotoxicity, luminescence viability; inhibition, % at 5 µM; 0.78% of 290,000 active; AID 1825;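 note: 0% = plate median of test compound wells and 100% = cytotoxic reference compound wells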
APP transl inh = APP translation inhibition. SH-SY5Y APP 5'UTR-luciferase reporter, luminescence. inhibition, % at 2 µM. 0.82% of 190,000 active. AID 1285;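 active = inhibition above a set limit, derived from the sample mean plus 3 SD, cut at about 45% in these data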
KLF5 inh confirm = KLF5 inhibition, confirmation assay | AID 1834 | shares compounds with KLF5 inh | DLD-1 KLF5 promoter firefly luciferase reporter, luminescence | inhibition, % at 4 µM | 79% of 610 active;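 active = inhibition above a set limit taken from the earlier primary screen, cut at about 63% in these data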;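 note: 0% = DMSO wells and 100% = LY294002 at 200 µM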
IEC-6 tox-2 = rat IEC-6 cytotoxicity, KLF5 inhibitor counter-screen | 56% of 610 active | inhibition, % at 4 µM | AID 1905 | IEC-6 rat intestinal cells, viability luminescence | shares compounds with KLF5 inh; in the data active = inhibition above about 23%;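 note: cells exposed to compounds for 48 hours before viability read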
IEC-6 cytotox cf = IEC-6 cytotoxicity, confirmation assay | shares compounds with IEC-6 tox-1 | IEC-6 rat intestinal epithelial viability, luminescence | inhibition, % at 5 µM | 63% of 1,900 active | AID 1907;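 note: 0% = vehicle and 100% = reference cytotoxic drug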
Starred values were filed as active, the others as inactive. Cut-off read from the data, not from the text of the source, unless noted: active = inhibition above about 22%; inactive = the rest.

Results for C/C(=N\NC(=O)C(C)Sc1ccccc1)c1ccc([N+](=O)[O-])cc1 (centres undefined) ?
KLF5 inh: -41; aSyn 5UTR inh: -11; IEC-6 tox-1: 4

Results for O=C(Nc1nc(-c2ccccn2)cs1)c1ccccc1-n1cnnn1 ?
Ba/F3 V617F tox: 66*; KLF5 inh: 71*; aSyn 5UTR inh: 98*; BaF3 tox: 63*; IEC-6 tox-1: 90*; KLF5 inh confirm: 76*; IEC-6 tox-2: 59*; IEC-6 cytotox cf: 70*

Results for Cc1onc(-c2ccccc2)c1C(=O)N1CCN(Cc2ccccc2)CC1 ?
KLF5 inh: -16; aSyn 5UTR inh: 4; IEC-6 tox-1: -4

What do the screens show for `Cc1ccc2[nH]c(C(=O)N/N=C/c3ccccc3O)c(C)c2c1`?
KLF5 inh: 71*; aSyn 5UTR inh: -2; IEC-6 tox-1: 98*; KLF5 inh confirm: 69*; IEC-6 tox-2: 17; IEC-6 cytotox cf: 54*

How did COc1ccc(CC(=O)NCc2ccc(-n3cccc3)cc2)cc1OC do in these assays?
KLF5 inh: 71*; aSyn 5UTR inh: 64*; IEC-6 tox-1: 76*; KLF5 inh confirm: 72*; IEC-6 tox-2: 60*; IEC-6 cytotox cf: 58*

How did CC(C)c1nc2sc3c(c2c(=O)[nH]1)CC(C)(C)OC3 do in these assays?
KLF5 inh: -17; aSyn 5UTR inh: 12; IEC-6 tox-1: 7

Results for Clc1ccc2c(c1)C(C1=NCCN1)c1ccccc1CS2 (centres undefined) ?
Ba/F3 V617F tox: 76*; KLF5 inh: 80*; aSyn 5UTR inh: 79*; BaF3 tox: 70*; IEC-6 tox-1: 66*; APP transl inh: 97*; KLF5 inh confirm: 90*; IEC-6 tox-2: 46*

How did COc1ccc(CCC(=O)NC(C)C2CCCO2)cc1 (centres undefined) do in these assays?
KLF5 inh: -10; aSyn 5UTR inh: 4; IEC-6 tox-1: -2

What do the screens show for `CC(=O)c1cccc(Nc2c3c(nc4ccccc24)CCC3)c1`?
KLF5 inh: 65*; aSyn 5UTR inh: 75*; IEC-6 tox-1: 75*; KLF5 inh confirm: 102*; IEC-6 tox-2: 51*; IEC-6 cytotox cf: 51*

How did O=C(CSC1=NS(=O)(=O)c2cc(Cl)ccc2N1)c1ccc(Cl)cc1 do in these assays?
aSyn 5UTR inh: 14

Results for Cc1ccc(S(=O)(=O)N2CCN(C(=O)C3CSC4(C)CCC(=O)N34)CC2)cc1C (centres undefined) ?
aSyn 5UTR inh: 13

Results for CCN(C1CCS(=O)(=O)C1)S(=O)(=O)c1ccc2ccccc2c1 (centres undefined) ?
aSyn 5UTR inh: 8

What do the screens show for `Cn1c(=O)n(C)c2cc(S(=O)(=O)N3CCOCC3)ccc21`?
Ba/F3 V617F tox: 2; KLF5 inh: -1; aSyn 5UTR inh: 22; BaF3 tox: 3; IEC-6 tox-1: 2; APP transl inh: -11

Results for CCOc1ccc(C2=Nn3c(nnc3-c3ccccc3OC)SC2)cc1 ?
Ba/F3 V617F tox: 96*; KLF5 inh: 82*; aSyn 5UTR inh: 109*; BaF3 tox: 93*; IEC-6 tox-1: 96*; APP transl inh: 95*; KLF5 inh confirm: 94*; IEC-6 tox-2: 84*; IEC-6 cytotox cf: 83*

Results for O=C(Nc1nnc(-c2ccco2)o1)c1ccc([N+](=O)[O-])s1 ?
Ba/F3 V617F tox: -1; KLF5 inh: -38; aSyn 5UTR inh: -71; BaF3 tox: 5; IEC-6 tox-1: -5; APP transl inh: -24

What do the screens show for `Cc1ccccc1OCCc1c(C)[nH]c(=S)[nH]c1=O`?
Ba/F3 V617F tox: 73*; KLF5 inh: 82*; aSyn 5UTR inh: 34; BaF3 tox: 75*; IEC-6 tox-1: 84*; APP transl inh: 92*; KLF5 inh confirm: 78*; IEC-6 tox-2: 55*; IEC-6 cytotox cf: 56*

What do the screens show for `COc1ccccc1C(=O)NC(C)c1ccc(-n2ccnc2)cc1` (centres undefined)?
KLF5 inh: 3; aSyn 5UTR inh: 17; IEC-6 tox-1: 6

Results for CCc1nnc(NC(=O)c2ccc(S(=O)(=O)N3CCc4ccccc4C3)cc2)s1 ?
Ba/F3 V617F tox: -4; KLF5 inh: -22; aSyn 5UTR inh: 6; BaF3 tox: 1; IEC-6 tox-1: 4; APP transl inh: -12

Results for CNc1cc(CSC)nc(SCc2ccc(Cl)cc2Cl)n1 ?
Ba/F3 V617F tox: -1; KLF5 inh: -4; aSyn 5UTR inh: 49; BaF3 tox: 1; IEC-6 tox-1: -1; APP transl inh: -1

What do the screens show for `O=C(c1ccco1)N1CCN(C(=O)N2c3ccccc3Sc3ccccc32)CC1`?
Ba/F3 V617F tox: 85*; KLF5 inh: 80*; aSyn 5UTR inh: 81*; BaF3 tox: 82*; IEC-6 tox-1: 91*; APP transl inh: 93*; KLF5 inh confirm: 85*; IEC-6 tox-2: 55*; IEC-6 cytotox cf: 60*

What do the screens show for `Cc1ccc(SC(C)C(=O)N2CCC(C(N)=O)CC2)cc1` (centres undefined)?
Ba/F3 V617F tox: -4; KLF5 inh: -16; aSyn 5UTR inh: 0; BaF3 tox: -2; IEC-6 tox-1: 1; APP transl inh: -2

Results for O=C(CSc1nnc(-c2ccccc2)o1)Nc1ccccc1F ?
Ba/F3 V617F tox: 26*; KLF5 inh: 72*; aSyn 5UTR inh: 74*; BaF3 tox: 32*; IEC-6 tox-1: 29*; APP transl inh: -108; KLF5 inh confirm: -55; IEC-6 tox-2: -6; IEC-6 cytotox cf: -4

How did Cc1cccc(CN2CCN(C(C)C(=O)NC(C)c3ccccc3)CC2)c1 (centres undefined) do in these assays?
KLF5 inh: -18; aSyn 5UTR inh: 8; IEC-6 tox-1: -2

Results for Cc1ccc2[nH]c(-c3cccc(F)c3)cc(=O)c2c1 ?
Ba/F3 V617F tox: 83*; KLF5 inh: 62*; aSyn 5UTR inh: 81*; BaF3 tox: 83*; IEC-6 tox-1: 91*; APP transl inh: 93*; KLF5 inh confirm: 73*; IEC-6 tox-2: 59*; IEC-6 cytotox cf: 57*

Results for COc1ccc(OC)c(Nc2cc(C)nc3nc(C)nn23)c1 ?
Ba/F3 V617F tox: -2; KLF5 inh: 92*; aSyn 5UTR inh: -10; BaF3 tox: 7; IEC-6 tox-1: 4; APP transl inh: -1; KLF5 inh confirm: 81*; IEC-6 tox-2: 0

What do the screens show for `Cc1nc2ccc3nc(NC(=O)C4COc5ccccc5O4)sc3c2s1` (centres undefined)?
Ba/F3 V617F tox: 1; KLF5 inh: -1; aSyn 5UTR inh: 3; BaF3 tox: 4; IEC-6 tox-1: 3; APP transl inh: 10

Results for COc1ccc(NC(=O)/C(Cl)=C(/Cl)S(=O)Cc2ccccc2Cl)cn1 (centres undefined) ?
Ba/F3 V617F tox: 102*; KLF5 inh: 107*; BaF3 tox: 103*; IEC-6 tox-1: 102*; APP transl inh: 94*; KLF5 inh confirm: 111*; IEC-6 tox-2: 63*; IEC-6 cytotox cf: 86*
